Measurements reported in the supplement of paper PMC6555819.

Key:
Test in all cases: PBM binding z-score (relative to random genomic background probes); higher = stronger binding; sequences stand for … in GC…GCGATTGACAGCGTAGAATGAAGG
[1] = test system: RARb homodimer (NR concentration 270 nM)
In short: (§1)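 Binding z-scores were set against random background probes. The data came from custom Agilent 4×180K protein-binding microarrays carrying double-stranded probes with 34-nt variable regions, incubated 1 h with ligand-free nuclear receptor dimers. Partner-specific antibodies detected binding, and scanned fluorescence was regression-normalized.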

[2] = test system: RARg:RXRa (NR concentration 270 nM, RXRa partner concentration 90 nM)
In short: as §1

[3] = test system: RARg homodimer (NR concentration 270 nM)
In short: as §1

[4] = test system: RXRa DBDmut IVT, anti-RXR (DBD mutation: RXRa K156A/R161A, NR concentration 90 nM)
In short: as §1

[5] = test system: RXRa homodimer (NR concentration 180 nM)
In short: as §1

[6] = test system: THRa:RXRa (NR concentration 90 nM, RXRa partner concentration 90 nM)
In short: as §1

[7] = test system: THRa homodimer (NR concentration 90 nM)
In short: as §1

[8] = test system: VDR homodimer (NR concentration 270 nM)
In short: as §1

| Sequence | PBM binding z-score [1] | PBM binding z-score [2] | PBM binding z-score [3] | PBM binding z-score [4] | PBM binding z-score [5] | PBM binding z-score [6] | PBM binding z-score [7] | PBM binding z-score [8] |
| --- | --- | --- | --- | --- | --- | --- | --- | --- |
| CTCGAAAGGTCGTGCTCTGGTGAGTATACCAAAC | 2.73 | 4.35 | 3.14 | 2.01 | 4.69 | 2.61 | 0.441 | 0.997 |
| CGAACTAGGTCAGACCAGGACAGTGAAGGATGAT | 2.36 | 2.82 | 3.53 | 0.518 | 1.51 | 4.75 | 0.741 | -0.102 |
| AGAATGAGGTTATCAAAGATCAGGGAAACGCTTG | 0.294 | 1.47 | 1.24 | 1.49 | 2.28 | 2.58 | 0.571 | 0.495 |
| TCTAGTTGGTCACGGAGTTCACACACGACGGGTA | 3.11 | 2.99 | 2.63 | 1.79 | 2.81 | 1.66 | 0.539 | 5.75 |
| CCTCGGAGGACAGAAGGTCAGAGCAGTCCGCTTT | 3.7 | 3.53 | 3.41 | 0.444 | 2.16 | 2.67 | -0.117 | 0.311 |
| CGAACTAGGTCAAGGACAGTTAATCTCCGCACGC | 3.38 | 3.88 | 4.87 | 1.65 | 2.89 | 3.09 | 2.12 | 0.602 |
| TCAATTAGTTGAAGGGCAACCGACGAGTCCGTTT | 1.28 | 0.369 | 0.258 | 1.02 | 0.562 | 0.164 | -0.267 | 1.42 |
| ACAGACAGGTGAGTGAAGGTAGCTCAGCTGGACG | -0.151 | -0.00932 | 0.0793 | -0.355 | 0.135 | 0.263 | -0.539 | -0.688 |
| GCATATAGGTAATACAAGTTGAAAGTCCGATTGT | 0.185 | 0.232 | 0.481 | 0.331 | 0.404 | 1.76 | -0.418 | 0.193 |
| TCGAGTAGGTTGGTCGGGGCATTCAGCCAACATA | 0.0867 | -0.467 | -0.483 | -0.0758 | -0.429 | 0.33 | 0.0385 | 0.0879 |
| CCTACTGGGCCAAGGTCATCGATCAGTCAAAGCA | 3.75 | 4.18 | 3.9 | 0.883 | 3.79 | 3.68 | 2.69 | 2.38 |
| CAAACTAGGTCAAGAGGTCAACGTCCGCTTCCCG | 5.63 | 7.92 | 7.74 | 2.76 | 7.68 | 4.5 | 2.96 | 3.84 |
| ATCTCTAGGTAACAAGTACAGTGAAAGAGAGGAC | 0.631 | 0.905 | 0.824 | -0.118 | 0.349 | 1.12 | 0.739 | 0.41 |
| CGTCCTAGGTCAGCAGGTCAGTGAAAGCGACGTG | 4.37 | 4.95 | 5.41 | 0.595 | 3.21 | 2.88 | 1.1 | 0.285 |
| ACTATTAGTTGACTTCGGGCAACCGATACGACGC | 0.558 | 0.37 | 0.691 | 0.225 | 0.42 | 1.06 | 0.256 | 0.371 |
| GCTAGCAGGCCATTTCGGTCACTCAATGACGGGC | 1.03 | 0.276 | 0.793 | 0.0509 | -0.116 | 0.245 | -0.53 | -0.487 |
| CCTACTGGGCCCTCAGGTCATTGATATCAACGTT | 2 | 1.1 | 0.939 | -0.149 | 0.755 | 3 | 2.78 | 1.17 |
| TCTTGTAGATCAAGCAGGTTAAGACAGCCTGAGT | 0.295 | -0.0241 | -0.105 | 0.547 | 0.368 | 0.23 | -0.66 | -0.155 |
| GATACAGGGTCAGCTAGATGCCAGAGTATGGAAA | 2.84 | 4.95 | 4.12 | 1.23 | 4.38 | 2.87 | 0.0826 | 0.494 |
| ATCTCTAGGTAAACAAGTTCAGTGAATGCCGAAC | 1.51 | 0.719 | 1.05 | 1.09 | 0.385 | 1.33 | 0.65 | 2.69 |
| CCTCGGAGAACAACAGGAGGTCAGAGCTGCCAGA | 2.85 | 1.99 | 1.83 | 0.121 | 1.86 | 2.02 | 0.641 | 0.996 |
| TAGCCTAGGTCAGATCGGGCCAGTACACGCTATA | 2.33 | 2.85 | 3.65 | -0.269 | 1.55 | 4.29 | 0.126 | 0.0191 |
| GATACATGGTCAAGGCCAGAGTACGCGTATTGAT | 0.856 | 0.785 | 0.985 | -0.244 | 0.439 | 0.149 | -0.41 | 0.0812 |
| ATACCAAGGTGATCGTAAGGTCGTTGATACTAAC | 2.01 | 2.35 | 0.817 | 0.559 | 1.68 | 3.44 | 3.08 | 2.23 |
| TGTCAAAGTTCAAGGGTAACGTAAGTATCCACAC | 3.92 | 5.81 | 6.14 | 3.72 | 5.45 | 2.89 | 0.138 | 3.21 |
| ATTACAGGGTCACTAGGCCAGAGTAGGTACGAAT | 3.38 | 5.4 | 5.25 | 2.67 | 5.24 | 3.48 | 1.5 | 2.93 |
| ATATGTAGGTTACAGCCGGGTCATTCAGGCTATG | 2.93 | 4.28 | 2.25 | 0.721 | 3.34 | 3.57 | 1.89 | 2.96 |
| CTACCAAGGTGAACAAGGTCGTTGATTACTATTC | 2.1 | 1.73 | 1.67 | 1.41 | 1.91 | 3.2 | 1.81 | 2.28 |
